Reference: PubChem BioAssay (NCI)
“And” between values parts separate entries of the source, which are not always exact repeats. Equal entries are not always repeated. About 83,000 compounds went through this panel and 20% of them were active in at least one assay; those are over-represented in the sample as a whole.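 Single-dose data. Exposure time 48 hours. Values below 10 considered active.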 Values without a mark were called inactive.

Each compound was assayed on MDA-MB-468 breast (assay: NCI-60 one-dose screen, 48 h (100 = growth as untreated, 0 = no growth, -100 = all killed)). Settings: 10 µM unless noted.

Structure (SMILES) | growth
O=C(Nc1ccc(F)cc1)c1cc([N+](=O)[O-])ccc1O | 56.3%
CCCC(=O)c1cccs1 | 96.9%
N#C/C(=C\c1ccc(Cl)cc1Cl)C(=O)Nc1ncc(Cc2ccc(Cl)c(Cl)c2)s1 | 88.6%
COc1ccc(/C=C2\COc3ccc(O)c(O)c3C2=O)c(OC)c1 | 27.9%
O=C1CCC(C(=O)NCCNCCNC(=O)C2CCC(=O)N2)N1 (stereo unspecified) | 89.7%
CCN(CC)c1ccc(/C=C(\C#N)c2cc3ccccc3[nH]2)cc1 | 47.3%
COc1ccc(COC(C)=O)cc1 | 108%
C=C(C)[C@@H]1CC[C@]2(C(=O)NCCNCCNC(=O)OC(C)(C)C)CC[C@]3(C)[C@H](CC[C@@H]4[C@@]5(C)CCC(=O)C(C)(C)[C@@H]5CC[C@]43C)[C@@H]12 | 53.5% [100 µM]
CC(=O)c1sc2sc(C(C)=O)c(C)c2c1C | 61.4%
Clc1ccc(NC(Nc2ccc(Cl)cc2)C(Cl)(Cl)Cl)cc1 | 98.4% and 108%
COc1ccc2[nH]cc(C(c3ccc(Cl)cc3)N3CCCC3)c2c1 (stereo unspecified) | 84%
